Experimental findings from PubChem BioAssay (Tox21) are described below.

In test [1] the target is Acetylcholinesterase (Homo sapiens) (UniProt P22303). Put plainly: Acetylcholinesterase (AChE) small molecule antagonists: fluorescence cell-based qHTS assay (AID 1347398; calls by dose curve; also: nearly all actives have a fitted effect of over 50% in size; also: potency is read from the fitted curve at half-maximal effect). The following applies: Potency: AChE activity. In a few lines:
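Endogenous acetylcholinesterase of SH-SY5Y neuroblastoma cells is measured in situ. After overnight attachment and 30 min compound exposure, cells receive acetylthiocholine and Thiolite Green; fluorescence is read after 40 min at room temperature.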
In general terms: qHTS replaces the single test concentration by a dilution series.

Test [2] shares this target. Put plainly: Acetylcholinesterase (AChE) small molecule antagonists: enzyme-based qHTS assay with human liver microsomes (AID 1347399; calls by dose curve; also: nearly all actives have a fitted effect of over 60% in size; also: potency is read from the fitted curve at half-maximal effect). The following applies: Potency: qHTS inhibition. In a few lines: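 Recombinant human AChE (50 mU/mL in the enzyme mix) and human liver microsomes (0.25 mg/mL final) were preincubated with compound and NADPH (0.25 mg/mL final) for 30 min at 37 C. Acetylthiocholine/DTNB was then added; thiocholine was read colorimetrically after 10 min at room temperature.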

The target in test [3] is Cytochrome P450 2D6 (Homo sapiens) (UniProt P10635). Description: Cytochrome P450 Family 2 Subfamily D Member 6 (CYP2D6) small molecule antagonists: luciferase reporter qHTS assay (AID 1671196). Also: nearly all actives have a fitted effect of over 50% in size. Also: potency is read from the fitted curve at half-maximal effect. As to activity change, negative = inhibition: series mostly up to about 120 µM. The method in brief: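 P450-Glo format: CYP2D6 converts a proluciferin substrate to luciferin in an NADPH-driven reaction lasting 1 h at room temperature. Light output, proportional to CYP2D6 activity, reflects interference by test chemicals.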
Chain of Cytochrome P450 2D6 (Homo sapiens) (P10635 whole entry, looked up): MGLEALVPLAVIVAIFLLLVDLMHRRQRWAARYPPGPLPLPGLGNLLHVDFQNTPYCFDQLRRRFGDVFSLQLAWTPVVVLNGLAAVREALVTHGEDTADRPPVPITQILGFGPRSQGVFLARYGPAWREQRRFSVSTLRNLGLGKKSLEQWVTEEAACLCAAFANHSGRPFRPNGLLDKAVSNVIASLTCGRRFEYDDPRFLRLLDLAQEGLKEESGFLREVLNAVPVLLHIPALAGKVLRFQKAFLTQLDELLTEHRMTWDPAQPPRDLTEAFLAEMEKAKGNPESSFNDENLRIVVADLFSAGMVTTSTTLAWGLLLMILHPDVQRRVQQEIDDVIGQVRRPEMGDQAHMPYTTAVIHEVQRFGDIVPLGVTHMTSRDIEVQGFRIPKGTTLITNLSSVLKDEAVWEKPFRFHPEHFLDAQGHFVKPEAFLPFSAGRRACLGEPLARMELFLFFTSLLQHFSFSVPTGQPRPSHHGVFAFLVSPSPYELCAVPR
On the technique in general: A reporter such as luciferase makes a cellular process visible.

Test [4] addresses Cytochrome P450 2C9 (Homo sapiens) (UniProt P11712). Description: Cytochrome P450 Family 2 Subfamily C Member 9 (CYP2C9) small molecule antagonists: luciferase reporter qHTS assay (AID 1671198). Also: nearly all actives have a fitted effect of over 50% in size. Also: potency is read from the fitted curve at half-maximal effect. As to activity change, negative = inhibition: series mostly up to about 120 µM. In a few lines:
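P450-Glo proluciferin substrate with CYP2C9 enzyme; 10 min RT preincubation, then NADPH regeneration 1 h at 37C; luciferin detection reagent 20 min RT, luminescence in relative luminescence units.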

In test [5] the target is Cytochrome P450 1A2 (Homo sapiens) (UniProt P05177). Description: Cytochrome P450 Family 1 Subfamily A Member 2 (CYP1A2) small molecule antagonists: luciferase reporter qHTS assay (AID 1671199). Also: nearly all actives have a fitted effect of over 50% in size. Also: potency is read from the fitted curve at half-maximal effect. As to activity change, negative = inhibition: series mostly up to about 120 µM. The method in brief: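 Inhibition of CYP1A2 conversion of proluciferin to luciferin, detected by luminescence. Reaction run 1 h at room temperature with NADPH regeneration after brief compound preincubation.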
Chain of Cytochrome P450 1A2 (Homo sapiens) (P05177 whole entry, looked up): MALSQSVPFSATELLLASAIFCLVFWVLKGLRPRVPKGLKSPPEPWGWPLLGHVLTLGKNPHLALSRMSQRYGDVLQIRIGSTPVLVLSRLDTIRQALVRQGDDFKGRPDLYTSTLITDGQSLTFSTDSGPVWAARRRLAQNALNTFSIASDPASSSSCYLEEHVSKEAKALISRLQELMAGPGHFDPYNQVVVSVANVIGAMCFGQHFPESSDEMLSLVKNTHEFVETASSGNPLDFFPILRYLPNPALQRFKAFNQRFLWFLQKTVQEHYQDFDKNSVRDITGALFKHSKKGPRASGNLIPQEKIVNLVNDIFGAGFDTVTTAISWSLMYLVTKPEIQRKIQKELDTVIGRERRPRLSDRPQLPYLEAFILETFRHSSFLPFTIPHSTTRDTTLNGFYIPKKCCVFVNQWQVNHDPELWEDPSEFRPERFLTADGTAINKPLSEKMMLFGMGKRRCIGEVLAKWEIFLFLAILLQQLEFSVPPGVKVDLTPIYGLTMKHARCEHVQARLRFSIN

Test [6] has as its target Cytochrome P450 3A4 (Homo sapiens) (UniProt P08684). Put plainly: Cytochrome P450 Family 3 Subfamily A Member 4 (CYP3A4) small molecule antagonists: luciferase reporter qHTS assay (AID 1671201). Also: nearly all actives have a fitted effect of over 50% in size. Also: potency is read from the fitted curve at half-maximal effect. As to activity change, negative = inhibition: series mostly up to about 120 µM. The method in brief: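 Recombinant human CYP3A4 converts a proluciferin substrate to luciferin over 1 h at room temperature after NADPH regeneration solution is added (compound preincubated 10 min); detection reagent stops reaction, luminescence read 20 min later as relative units.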

The target in test [7] is Voltage-gated inwardly rectifying potassium channel KCNH2 (Homo sapiens) (UniProt Q12809). Description: Human Ether-a-go-go-Related Gene (hERG) channel small molecule antagonists: fluorescence cell-based qHTS assay (AID 1671200). In a few lines:
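Thallium flux as potassium surrogate: FluxOR II dye loaded 1 h at room temperature into hERG-expressing U2OS cells, then stimulus buffer added after 10 min. Kinetic 480 nm excitation/540 nm emission read, 2 min.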
A general note: hERG is a cardiac potassium channel; its block is linked to QT prolongation.

Test [8] concerns the target Cytochrome P450 2C19 (Homo sapiens) (UniProt P33261). Put plainly: Cytochrome P450 Family 2 Subfamily C Member 19 (CYP2C19) small molecule antagonists: luciferase reporter qHTS assay (AID 1671197). Also: nearly all actives have a fitted effect of over 65% in size. Also: potency is read from the fitted curve at half-maximal effect. As to activity change, negative = inhibition: series mostly up to about 120 µM. In a few lines:
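Quantitative high-throughput screen of the Tox21 library using CYP2C19 with proluciferin substrate. Reaction: NADPH regeneration, 37C, 1 h, after 10 min compound preincubation at room temperature. Readout: luminescence.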

Values without a mark were called inactive. Records with an inconclusive call do not appear. Calls of active or inactive are those of the source. Unless noted, calls follow the shape of the dose curve; as a rule, active = well fitted curve in the direction sought with a large enough effect in the repeat runs; inconclusive = weak or mixed curves; inactive = no such curve, though single readings can be large; an effect the other way counts as inactive or inconclusive.
% is scaled to controls: 0 for no effect and ±100 for the full control effect.

Chain of Voltage-gated inwardly rectifying potassium channel KCNH2 (Homo sapiens) (Q12809 whole entry, looked up): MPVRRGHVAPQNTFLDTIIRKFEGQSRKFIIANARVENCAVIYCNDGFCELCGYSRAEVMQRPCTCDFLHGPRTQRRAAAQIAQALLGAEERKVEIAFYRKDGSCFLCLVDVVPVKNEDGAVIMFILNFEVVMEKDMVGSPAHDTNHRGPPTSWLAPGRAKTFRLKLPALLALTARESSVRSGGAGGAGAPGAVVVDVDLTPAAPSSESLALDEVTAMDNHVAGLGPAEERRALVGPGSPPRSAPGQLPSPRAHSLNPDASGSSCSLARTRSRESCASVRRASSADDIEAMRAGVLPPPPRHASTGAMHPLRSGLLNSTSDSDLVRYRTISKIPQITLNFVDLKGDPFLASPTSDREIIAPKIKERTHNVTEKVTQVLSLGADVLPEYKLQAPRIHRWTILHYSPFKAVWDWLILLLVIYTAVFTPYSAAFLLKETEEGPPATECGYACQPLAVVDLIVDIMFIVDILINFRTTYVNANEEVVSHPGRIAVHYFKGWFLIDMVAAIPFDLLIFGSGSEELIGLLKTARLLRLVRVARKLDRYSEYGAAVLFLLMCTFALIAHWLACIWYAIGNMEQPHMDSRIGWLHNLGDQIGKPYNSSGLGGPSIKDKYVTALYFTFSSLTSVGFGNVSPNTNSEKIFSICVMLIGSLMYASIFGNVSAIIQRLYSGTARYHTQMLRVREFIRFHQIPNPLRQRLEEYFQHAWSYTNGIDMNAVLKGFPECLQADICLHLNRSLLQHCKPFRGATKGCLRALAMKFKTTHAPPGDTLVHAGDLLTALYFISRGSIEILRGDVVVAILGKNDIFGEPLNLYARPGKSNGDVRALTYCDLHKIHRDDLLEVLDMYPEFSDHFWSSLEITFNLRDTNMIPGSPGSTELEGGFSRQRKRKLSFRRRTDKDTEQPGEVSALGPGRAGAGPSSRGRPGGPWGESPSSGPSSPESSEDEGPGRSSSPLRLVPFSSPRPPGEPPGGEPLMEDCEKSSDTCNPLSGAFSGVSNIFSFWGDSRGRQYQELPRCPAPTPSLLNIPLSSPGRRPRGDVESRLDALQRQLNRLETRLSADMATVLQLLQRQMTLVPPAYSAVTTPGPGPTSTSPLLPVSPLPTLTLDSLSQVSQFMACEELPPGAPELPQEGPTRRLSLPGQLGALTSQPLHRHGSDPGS
Chain of Cytochrome P450 3A4 (Homo sapiens) (P08684 whole entry, looked up): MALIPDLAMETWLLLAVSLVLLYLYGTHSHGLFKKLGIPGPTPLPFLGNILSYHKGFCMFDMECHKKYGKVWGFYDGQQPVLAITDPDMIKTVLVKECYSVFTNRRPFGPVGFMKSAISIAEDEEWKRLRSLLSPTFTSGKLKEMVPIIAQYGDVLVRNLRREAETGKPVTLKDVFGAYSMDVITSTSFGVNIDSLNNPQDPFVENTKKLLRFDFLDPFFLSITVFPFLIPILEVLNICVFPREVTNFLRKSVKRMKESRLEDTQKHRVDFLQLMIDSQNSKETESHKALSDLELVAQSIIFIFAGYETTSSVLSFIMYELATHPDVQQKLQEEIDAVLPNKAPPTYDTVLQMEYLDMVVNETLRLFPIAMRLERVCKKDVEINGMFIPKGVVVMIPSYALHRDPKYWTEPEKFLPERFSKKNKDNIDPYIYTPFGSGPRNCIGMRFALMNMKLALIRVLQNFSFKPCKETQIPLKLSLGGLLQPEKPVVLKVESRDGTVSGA
Chain of Cytochrome P450 2C19 (Homo sapiens) (P33261 whole entry, looked up): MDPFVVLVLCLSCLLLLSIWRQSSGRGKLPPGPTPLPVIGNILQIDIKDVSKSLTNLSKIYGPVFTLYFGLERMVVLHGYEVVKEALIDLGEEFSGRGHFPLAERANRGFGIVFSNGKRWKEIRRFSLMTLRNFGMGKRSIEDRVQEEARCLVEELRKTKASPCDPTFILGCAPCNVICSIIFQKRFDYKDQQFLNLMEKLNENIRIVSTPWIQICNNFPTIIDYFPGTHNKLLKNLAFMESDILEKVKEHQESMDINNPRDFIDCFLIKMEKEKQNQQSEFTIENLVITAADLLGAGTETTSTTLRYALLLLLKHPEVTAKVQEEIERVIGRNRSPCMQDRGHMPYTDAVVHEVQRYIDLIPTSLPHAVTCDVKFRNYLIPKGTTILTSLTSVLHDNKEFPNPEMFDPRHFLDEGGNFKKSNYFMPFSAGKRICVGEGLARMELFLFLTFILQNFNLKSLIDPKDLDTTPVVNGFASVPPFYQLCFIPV
Chain of Acetylcholinesterase (Homo sapiens) (P22303 whole entry, looked up): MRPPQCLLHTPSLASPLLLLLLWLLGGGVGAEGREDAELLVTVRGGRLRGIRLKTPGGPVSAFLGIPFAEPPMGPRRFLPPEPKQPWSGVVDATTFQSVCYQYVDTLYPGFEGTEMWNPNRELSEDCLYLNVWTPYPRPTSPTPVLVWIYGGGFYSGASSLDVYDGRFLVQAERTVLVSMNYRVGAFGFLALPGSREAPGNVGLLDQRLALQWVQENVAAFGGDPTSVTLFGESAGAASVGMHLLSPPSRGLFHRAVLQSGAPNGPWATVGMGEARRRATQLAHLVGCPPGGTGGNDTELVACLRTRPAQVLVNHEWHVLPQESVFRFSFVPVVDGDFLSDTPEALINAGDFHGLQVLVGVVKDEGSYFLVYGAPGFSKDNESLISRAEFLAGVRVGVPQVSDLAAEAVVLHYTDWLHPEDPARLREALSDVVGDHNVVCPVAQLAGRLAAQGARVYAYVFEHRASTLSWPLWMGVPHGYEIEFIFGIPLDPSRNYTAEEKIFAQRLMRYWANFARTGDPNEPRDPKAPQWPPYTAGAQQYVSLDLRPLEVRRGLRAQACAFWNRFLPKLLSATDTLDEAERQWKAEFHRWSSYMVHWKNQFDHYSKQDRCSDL
Chain of Cytochrome P450 2C9 (Homo sapiens) (P11712 whole entry, looked up): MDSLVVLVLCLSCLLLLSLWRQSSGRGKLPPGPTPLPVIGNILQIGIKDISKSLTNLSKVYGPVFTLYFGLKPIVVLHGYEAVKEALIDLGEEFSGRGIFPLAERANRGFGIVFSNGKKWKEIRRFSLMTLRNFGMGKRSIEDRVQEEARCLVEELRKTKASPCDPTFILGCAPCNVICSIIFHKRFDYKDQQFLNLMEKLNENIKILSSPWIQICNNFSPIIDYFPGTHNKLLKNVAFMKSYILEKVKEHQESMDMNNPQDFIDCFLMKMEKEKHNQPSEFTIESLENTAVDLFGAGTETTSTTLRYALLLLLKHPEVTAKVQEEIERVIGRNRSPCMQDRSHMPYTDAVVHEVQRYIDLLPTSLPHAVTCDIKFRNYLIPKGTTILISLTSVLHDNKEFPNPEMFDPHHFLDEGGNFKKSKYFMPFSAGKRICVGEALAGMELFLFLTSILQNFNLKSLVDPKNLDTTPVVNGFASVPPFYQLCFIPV

`C#CCN1C(=O)COc2cc(F)c(N3C(=O)C4=C(CCCC4)C3=O)cc21`: the Potency entry in test [1] and in test [2] was “inactive” each time. Moreover, the Potency in test [3] is 44.8 µM (active); in test [4], 71 µM (active); in test [5], 3.99 µM (active); in test [6] it was 35.6 µM (active).
Take `ClC(Br)Br`: the Potency entry in test [1], in test [2], in test [3], in test [4], in test [5] and in test [7] was “inactive” in each case. In test [6], the Potency result is “inactive”.
Regarding `NC(=S)C(N)=S`, the Potency entry in test [1], in test [2] and in test [7] was “inactive” throughout. The Potency in test [3] is 71 µM (active); in test [4] it was 79.6 µM (active).
Take `O=C(O)c1ccc2[nH]cc(CCCCN3CC=C(c4ccccc4)CC3)c2c1`: the Potency entry in test [1], in test [2], in test [4], in test [5], in test [7] and in test [6] was “inactive” in each case. In test [3], the Potency is 12.3 µM (active).
For `O=[N+]([O-])c1cccc2cccnc12`, the Potency result in test [1], in test [2], in test [3], in test [4], in test [7] and in test [6] was “inactive” each time. Besides, in test [5], the Potency was 36.5 µM (active).
For the compound `CCC#N`, the Potency result in test [1], in test [2], in test [3], in test [4], in test [7] and in test [6] was “inactive” in each case.
Consider `COC(=O)c1ccccc1S(=O)(=O)NC(=O)Nc1nc(C)cc(C)n1`, for which the Potency entry in test [1], in test [2], in test [3], in test [4], in test [5] and in test [7] was “inactive” throughout. Besides, the Potency entry in test [6] was “inactive”.
For the compound `C(CCOCC1CO1)COCC1CO1` (centres undefined), the Potency entry in test [1], in test [2], in test [3], in test [4], in test [5] and in test [7] was “inactive” throughout. Further, the Potency result in test [6] was “inactive”.
As to `CNC(=O)Oc1ccc(N(C)C)c(C)c1`, the Potency in test [1] is 2.24 µM (active); in test [2], 39.9 µM (active); in test [5], 11.2 µM (active). The Potency result in test [8], in test [4], in test [7] and in test [6] was “inactive” each time.
On to `O=C1c2ccccc2C(=O)c2ccccc21`, for which the activity change, negative = inhibition in test [1] was 3.86% [at 23.8 µM]; in test [2] it was -1.34% [at 23.6 µM]; in test [8], 10.7% [at 23.6 µM]; in test [4] it was 2.12% [at 23.6 µM]; in test [7], 3.3% [at 15.8 µM]; in test [6], 15.9% [at 23.6 µM]. Moreover, the Potency in test [5] was 0.177 µM (active).
As for `OC(c1ccc(F)cc1)(c1cncnc1)c1ccccc1Cl` (centres undefined), the Potency result in test [1], in test [2] and in test [7] was “inactive” throughout. Besides, the Potency is 3.99 µM (active) in test [8], 20 µM (active) in test [4] and 0.356 µM (active) in test [6].
On to `CNC(=O)Oc1ccccc1C1OCCO1`, for which the Potency entry in test [1], in test [2], in test [8], in test [7] and in test [6] was “inactive” throughout. Also, in test [5], the Potency is 25.1 µM (active).
Turning to `CC(C(=O)c1ccccc1)N(C)C` (centres undefined), the Potency entry in test [1], in test [2], in test [5] and in test [7] was “inactive” in each case. Moreover, the Potency in test [8] was 4.9 µM (active).
For the compound `C[C@H]1CCC[C@H](O)CCCCCc2cc(O)cc(O)c2C(=O)O1`, the Potency entry in test [1] and in test [2] was “inactive” each time. Moreover, the Potency in test [8] is 22.6 µM (active); in test [4] it was 31.9 µM (active); in test [5], 35.8 µM (active); in test [6], 0.715 µM (active).
For the compound `C[C@]12CC[C@H]3[C@@H](CCC4=CC(=O)CC[C@@]43C)[C@@H]1CC[C@@H]2C(=O)O`, the Potency entry in test [1], in test [2], in test [3], in test [5] and in test [6] was “inactive” each time.
